Drawing on PubChem BioAssay (NCI), this text covers growth for 39 molecules.

Compounds without any hit were thinned out: in the full panel of roughly 83,000, 20% have a hit.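 Note: values are percent growth. 100 is the growth of untreated cells, values between 100 and 0 indicate rising inhibition; between -100 and 0 indicates cell death.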 Values without a mark were called inactive. The source made the active and inactive calls. Rule for the calls: active = growth percent below 10; inactive = the rest.

In the assay the test system is KM12 colon. Briefly: NCI-60 one-dose screen, 48 h (100 = growth as untreated, 0 = no growth, -100 = all killed). To be noted: 10 µM unless noted.
In the case of `CCn1cc(C(=O)O)c(=O)c2cc(F)c(N3CCN(CC(=O)Nc4ccccc4)C(C)C3)c(F)c21` (centres undefined), the growth was 99.9%. The result for `c1cc(OCCN2CCCCC2)ccc1CNc1ccc2nc(CCC3CCCCC3)[nH]c2c1` reads 43%.

On to `COC1C(O)CC(OC2CC(OC3CC(O[C@@H]4C(=O)c5c(cc6cc(OC7CC(OC8CC(O)C(O)C(C)O8)C(O)C(C)O7)c(C)c(O)c6c5O)CC4[C@H](OC)C(=O)C(C)=O)OC(C)C3O)OC(C)C2O)OC1C` (some centres undefined), for which the growth is 13%. The result for `Cc1ccc(OCCOCCOCCOc2ccc(C)n(O)c2=S)c(=S)n1O` reads 30.8%.

`Cn1cc(-c2csc(-c3cn(CCCN4CCOCC4)c4ccc(F)cc34)n2)c2cccnc21`: the growth was 34.3%.

For `O=C1c2cccnc2C(=O)c2c1c(C(=O)OCCc1ccccn1)c1ccccn21`, the growth is 4.35% (active).

On to `C#CCOc1cccc(Nc2ncnc3c2ncn3C2CCN(C(=O)CCl)C2)c1` (centres undefined), for which the growth was 23.7%. The result for `O=C(Cn1nc(-c2cccc3ccccc23)ccc1=O)NCc1cccc(Cl)c1` reads 41.7% [50 µM]; that for `CC1(C)CC[C@]23CC[C@]4(C)[C@H](CC[C@@H]5[C@@]6(C)C/C(=C/O)C(=O)C(C)(C)[C@@H]6CC[C@]54C)[C@H]2[C@H]1OC3`, 114%. Take `Clc1ccc(-c2cc(-c3ccccc3)nc(N3CCN(CCCNc4ccnc5cc(Cl)ccc45)CC3)n2)cc1`: the growth is 3.69% (active). With `Nc1nc(C(=O)N/N=C/c2ccc(F)cc2)nn1-c1ccc(S(N)(=O)=O)cc1`, the growth was 96.7%. `CN(C)c1ccc(CNCCO)cc1`: the growth is 105%. In the case of `Nc1c(Br)cc2c(c1Br)Cc1cc([N+](=O)[O-])ccc1-2`, the growth was 99.1%. For `COC(=O)Cn1c2c(c3c(OC)cccc31)C(=O)c1ccccc1-2`, the growth is 107%.

With `O=C(/C=C/c1ccccc1)c1ccc(-n2cc(CN3CCN(c4cc5c(cc4F)c(=O)c(C(=O)O)cn5C4CC4)CC3)nn2)cc1`, the growth is 73.7%. Then `Cc1cc2oc(/C=C/c3ccccc3)cc(=O)c2c(C)c1Cl`, with 109%. Then `Cc1nc(N/N=C/c2cn(-c3ccccc3)nc2-c2cc3ccccc3oc2=O)sc1N=Nc1ccccc1`, with 63.7%; and `Oc1c(CN2CCC(N3CCOCC3)CC2)cc(Cc2cc(CN3CCC(N4CCOCC4)CC3)c(O)c3ncccc23)c2cccnc12`, with 17.1%. The result for `N#Cc1nn(-c2cc(=O)[nH]c3ccc(Br)cc23)c(N)c1C#N` reads 109%; that for `CCCCO[C@@H]1C=C2[C@H]3CC(C)(C)C(=O)C[C@]3(C(=O)O[C@@H]3O[C@H](CO[C@@H]4O[C@H](CO)[C@@H](OC5OC(C)C(O)C(O)C5O)[C@H](O)[C@H]4O)[C@@H](O)[C@H](O)[C@H]3O)CC[C@@]2(C)[C@]2(C)CC[C@H]3C(C)(C)C(=O)CC[C@]3(C)[C@@H]12` (some centres undefined), 75.2%; that for `CC(=O)c1c(Nc2cccc(F)c2)[nH]c2c(Cl)cc(Cl)c(Cl)c2c1=O`, 4.18% (active).

On to `O=c1cc(CP(=O)(O)O)c2cc(O)c(-c3ccccc3)cc2o1`, for which the growth is 105%.

For `CC(=O)c1sc(-c2ccc(F)cc2)cc1O`, the growth is 95.6%.

For `CC(=O)c1ccc(-n2cc(CN3CCN(c4cc5c(cc4F)c(=O)c(C(=O)O)cn5C4CC4)CC3)nn2)cc1`, the growth is 84.9%. Then `COc1ccc(CN2C(=O)OC(C)(COC(C)=O)C2=O)cc1` (centres undefined), with 112%. For `O=C1CCCC1[n+]1ccccc1` (centres undefined), the growth was 97.6%.

`CN(C)CCC(=O)C1CC1`: the growth was 109%. Take `Nc1ccc(-c2ccncc2)cc1NC(=O)N1CCCC1`: the growth was 94.6%. The result for `O=c1oc2c(cnc3ccccc32)cc1-c1cccc(Cl)c1` reads 110%; that for `C/C(=C(\c1ccc(OCCN2CCCCCC2)cc1)c1ccc(OC(=O)c2ccccc2)cc1)c1ccc(Cl)cc1`, 32.1%. For the molecule `Nc1cccc(-c2ccc(COc3ccc(CC4SC(=O)NC4=O)cc3)cc2)c1` (centres undefined), the growth was 33.3%. As to `C=C(C)[C@@H]1CC[C@]2(COC3CCCCO3)CC[C@]3(C)[C@H](CC[C@@H]4[C@@]5(C)C=C(C=O)C(=O)C(C)(C)[C@@H]5CC[C@]43C)[C@@H]12` (some centres undefined), the growth was -10.2% (active). The result for `O=C1CCCCN1c1ccc(C2=NCCCN2)cc1` reads 90%; that for `Cc1cc(=O)oc2cc(Oc3nc(Br)cn4c(Br)cnc34)ccc12`, 78.9%; that for `C=CN(C(=O)N1CCN(c2cc3c(cc2F)c(=O)c(C(=O)O)cn3C2CC2)CC1)c1nc(-c2ccc(Cl)cc2)cs1`, 61.8%.

Consider `Cc1ccccc1N1CCN(C(=S)c2ccccc2)CC1`, for which the growth is 112%. On to `COc1ccc(Cl)cc1Nc1nc(C(F)(F)F)ccc1C(=O)N/N=C/c1ccc([N+](=O)[O-])cc1`, for which the growth is -3.54% (active). Regarding `O=C(Nc1nc(Cl)nc(Nc2ccc(N3CCOCC3=O)cc2)n1)c1ccc(Cl)s1`, the growth was 90.6%. The result for `COCCOC(C)C(/C=N/NC(N)=S)=N/NC(N)=S` (centres undefined) reads 92.2%.
